Results as given in the supplement of paper PMC10681739.

What was measured:
ETS1 = molecular target: T1, ETS1 (UniProt P14921); assay: ETS1 binding intensity (PBM fluorescence), ETS1 alone (arbitrary fluorescence units); higher = stronger binding; settings: ETS1 concentration 1 nM; RUNX1 concentration 0 nM
T1 sequence: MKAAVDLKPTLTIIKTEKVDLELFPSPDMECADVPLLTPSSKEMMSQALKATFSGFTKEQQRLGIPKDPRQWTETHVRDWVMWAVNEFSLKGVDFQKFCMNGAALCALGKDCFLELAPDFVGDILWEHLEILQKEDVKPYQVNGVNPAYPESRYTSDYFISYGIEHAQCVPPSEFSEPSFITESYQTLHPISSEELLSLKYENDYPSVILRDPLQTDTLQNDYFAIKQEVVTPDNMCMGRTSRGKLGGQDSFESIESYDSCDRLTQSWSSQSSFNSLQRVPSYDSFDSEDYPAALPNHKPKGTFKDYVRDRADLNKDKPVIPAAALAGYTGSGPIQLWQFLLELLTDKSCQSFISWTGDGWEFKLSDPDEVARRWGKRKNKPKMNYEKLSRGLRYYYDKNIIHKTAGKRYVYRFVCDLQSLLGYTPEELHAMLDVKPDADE

RUNX1 [1] = molecular target: RUNX1 (UniProt Q01196); assay: RUNX1 binding intensity (PBM fluorescence), RUNX1 alone (arbitrary fluorescence units); higher = stronger binding; settings: RUNX1 concentration 2 nM; ETS1 concentration 0 nM
Method: (§1)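 Cooperative gcPBM on 36-bp genomic probes with neighbouring ETS1 and RUNX1 sites. Recombinant human RUNX1 (2 nM) was incubated alone or with ETS1 (25 nM) and detected with anti-RUNX1 antibody plus Alexa488 secondary. Values are medians over 4 replicate spots; the RUNX1+ETS1 data were normalised to the RUNX1-only data. The probes sit in constant array flanks that are not printed.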

RUNX1 [2] = molecular target: RUNX1 (UniProt Q01196); assay: RUNX1 binding intensity (PBM fluorescence) in presence of ETS1, normalised to RUNX1-only experiment (arbitrary fluorescence units); higher = stronger binding; settings: RUNX1 concentration 2 nM; ETS1 concentration 25 nM
Method: as §1
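For RUNX1 binding intensity (PBM fluorescence) in presence of ETS1, normalised to RUNX1-only experiment in this document: Full-length recombinant human ETS1 or RUNX1 bound to double-stranded 36-bp genomic probes on microarrays, detected by protein-specific primary antibody and Alexa488 secondary, spot fluorescence as median of four replicate spots.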
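For RUNX1 binding intensity (PBM fluorescence), RUNX1 alone in this document: Full-length recombinant human RUNX1 bound to double-stranded 36-bp genomic probes on a high-density microarray, scored as Alexa488 fluorescence per spot via anti-RUNX1 antibody, median of four replicate spots.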

Sequence of RUNX1 (Q01196 whole entry): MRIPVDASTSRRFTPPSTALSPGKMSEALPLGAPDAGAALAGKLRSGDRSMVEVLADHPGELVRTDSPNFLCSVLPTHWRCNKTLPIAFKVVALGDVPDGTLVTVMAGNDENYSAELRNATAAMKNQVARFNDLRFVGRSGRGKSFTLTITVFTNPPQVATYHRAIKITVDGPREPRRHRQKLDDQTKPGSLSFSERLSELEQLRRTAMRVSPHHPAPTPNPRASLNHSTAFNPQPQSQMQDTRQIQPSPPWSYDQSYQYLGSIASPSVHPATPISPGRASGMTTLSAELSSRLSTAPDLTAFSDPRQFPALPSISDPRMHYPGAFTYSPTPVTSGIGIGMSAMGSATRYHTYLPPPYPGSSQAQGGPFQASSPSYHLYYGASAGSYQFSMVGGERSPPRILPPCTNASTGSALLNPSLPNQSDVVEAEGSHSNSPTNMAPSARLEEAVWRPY

Sequence	ETS1 binding intensity (ETS1)	RUNX1 binding intensity (RUNX1 [1])	RUNX1 binding intensity (RUNX1 [2])
CTGACGCATTTCCGGCCTTTGCGGTTGATCGGTCAT	5220	4410	18100
GTCCTCCACTATTGTTTCCGGCCGCAGCAGAGGCGG	1870	1070	2170
CAAGCCAACATCCTGACAGTTTAGAAACCACAGGAG	464	779	1300
GGGAACTCACACCGGAAACCACAGAACCAAGAGTGG	7140	3800	6540
CCTTGCTACAGGATGTTTTGACCACGAGCCCAGGAG	1440	1090	1390
ACAGGAAGTGTCTCTATAGAAACCAAACCACAGAAA	1270	935	949
TTGACTCGGGAATGTCCGGTCGTGGTAAGCAGGGTG	770	683	999
CAGCTGACAGGAAGGAGAGAACCACAGACAGTGCGA	782	801	1260
CCACCACTCTAAGCAGGATGCGGTGCGACCCAAGAG	1390	815	972
ACACCCCAGGAAGTGGCAGAGACCACAACAAGTCAG	704	874	1910
TGCAGTCGTGAAAAAGGAAGTGGTTAAAGTGGCTAC	3680	753	1600
GGACTTCCTGAAGCCAGATCGGTTTACCACAGTCAG	413	634	1860
CACTTCCTGTCAAAGCCAGTTCCTTAACCGCTTAGG	1610	948	2930
AGGCCGCTTCCTCCCACATGAAACCGCAGGCTTCGG	374	3590	10900
CCTGCGGATCACGGAAGTGGCTGCGGTCGGCGCCAT	2160	1360	4890
GAAGGTTGTAGAGGAAGTGGTTTGTTCTTCCTCCTG	2670	837	1640
AGTTACAGTAAAGGATGTGGTGAAACAGATGTTTAT	847	781	923
AACCATTACAGGATGTGAGATTCAAACCACTAACAG	2270	849	1180
TTGAATATGAAAGGAAGTGGTTAGGTGATGTGTTCT	2370	826	1350
AATCCAACACTTCCTCCTCCACCGCAGAAAGGCAAC	518	1490	2670
CCTGTTGATAAAACAGGATGTGGTAAAGAAGCTGGC	9030	830	10300

Sequence	ETS1 binding intensity (ETS1)	RUNX1 binding intensity (RUNX1 [1])	RUNX1 binding intensity (RUNX1 [2])
CGCCGGATGCATAAAAGACTGGCTGCGGTGGCTCAG	604	724	973
CATTTCAGTCCAGGATGTGGGTGCACACACCGCTTC	1610	798	1430
ACCCTGAAATTACCCGGATGTGGTCCCCGCGCGCGC	6470	898	1930
TAAGCAGGGAATAGAGGAAGTGGTTTTGTCTCAGGC	3270	779	1780
TGTATGAAAAAAACAGGAAACCACAGAGAACTGAGG	2210	1060	2060
CCCCTCCCTGCTTCCTGTGTGGTGAGGGGTGATCAG	2040	782	1870
AGCTCCACCGGAAACGGCCTGGCCGCAGCCAATCAG	7110	806	2450
CAGGCAGGATGTTGACTCAGCTGCCAAGTGGTTTTG	1340	719	1020
GCAGTCAGAAGGTGCGGATGCGGTAAGGTATGCGCT	1130	835	1270
TGGGGAACGCTGCGGATGCTGCGGTAAACCATGCGA	643	1040	1700
AGGCTGTGTGAAGGATGTGGTCAGGCGGAGGCCAGG	604	921	1600
TAGCCACGAACCGGAAACGTTAAACCACAGCTCCGT	9650	994	5730
GCCCCTAAACCGGATGCGGCAGCCACCGCGGACCCC	9010	1290	3550
GAATGGCGGATGTGGCTGGGGAGAGAAAGCCGCAGA	914	836	2610
TGGATGGCAAGCAACGGAAACCGCAAACAGGGCTGT	1700	15600	26600
CCAGGCGGAAGCGGCCGGGAGTAGCGCTGCGGTTGG	631	817	1610
TGCAAAAAAACAGGAAACACCCAGCCGCAAATTATA	1740	863	1230
TCACATTTTGCCGGATGTGGGTTGAGGGCATGCTGC	6680	773	8730
GAGTGGGCGGAAATCCGTGCCTGGCAGACCACAAAG	1320	765	1500
CGTCTAATTGCAGGAAGTGGTTTGAAATGTTAATCT	4180	1980	3650
TGGGGGATGGCAGCAGGATGTGGTTATCTCAGAAAG	3330	814	1940
